# Laboratory results taken from PubChem BioAssay AID1950 (The Scripps Research Institute Molecular Screening Center, 2009).
# Among all 300,000 compounds or so, about 1,000 (0.33%) were called active. Shown is part of a subset that was picked to be rich in actives. Values without a mark were called inactive. Cut-off read from the data, not from the text of the source: active = inhibition above about 28%; inactive = the rest.
# Tested on: EBNA-1 (Epstein-Barr virus nuclear antigen 1), Human herpesvirus 4
# Experiment: EBNA-1 DNA-binding inhibitors, primary screen, biochemical, fluorescence polarization (AID 1950)
# Conditions: at 14.8 µM, stronger effect = higher value
row,SMILES,inhibition
1,CCOc1cc(C2C(C(=O)c3ccco3)=C(O)C(=O)N2Cc2ccccc2)ccc1O (stereo unspecified),1.15%
2,COc1ccc(NC(=O)C2C3CCC(O3)C2C(=O)O)cc1OC (stereo unspecified),5.36%
3,COc1ccc(S(=O)(=O)N2CCCCCC2)cc1C(=O)OCC(=O)Nc1cc(C)on1,-10.6%
4,CCN(CC)CCN1C(=O)C2C(C(=O)Nc3ccc(Br)cc3)C3C=CC2(O3)C1C(=O)NC1CCCCC1 (stereo unspecified),5.67%
5,C=CCNC(=S)/N=c1/ccccn1Cc1ccccc1,3.92%
6,CSCCC(NS(=O)(=O)c1ccc2c(c1)oc(=O)n2C)C(=O)NCc1ccccc1 (stereo unspecified),1.42%
7,COC(=O)c1sc(NC(=O)c2ccc(OC)cc2OC)nc1C,5.25%
8,COc1ccc2c(c1)C(C)=CC(C)(C)N2C(=O)CNCc1ccc2c(c1)OCO2,3.99%
9,CCN(CC(=O)Nc1c(F)cccc1F)C(=O)C1CCC1,-2.05%
10,COc1ccc(N(C)C(=O)C2CCN(S(=O)(=O)c3cccc4nsnc34)CC2)cc1,-5.5%
11,CCOc1cc(C2C(C(=O)OC)=CN(C3CCCC3)C=C2C(=O)OC)cc(Br)c1O,11.7%
12,COc1ccc(S(=O)(=O)NC(C)C(=O)N2CCCCCC2)cc1 (stereo unspecified),2.58%
13,OC(COc1ccc(CN2CCSCC2)cc1)CN1CCCCC1 (stereo unspecified),3.92%
14,CCOc1ccc(C(=O)NC(=S)Nc2ccc(N3CCOCC3)c(Cl)c2)cc1[N+](=O)[O-],7.49%
15,O=C(Nc1cccc(NC(=O)c2ccc(Br)cc2)c1)c1ccccc1,28.3% (active)
16,N#Cc1ccc(N2Cc3ccccc3/C2=N/C(=O)Nc2ccc(Cl)cc2)cc1,73.5% (active)
17,COc1ccc(-c2nn(-c3ccccc3)cc2/C=C2/SC(=S)N(CCCC(=O)O)C2=O)c(C)c1,5.71%
18,Cc1ccc(OCCC(=O)OCC(=O)N2c3ccccc3NC(=O)C2(C)C)cc1,-1.98%
19,Nc1ccc(S(=O)(=O)Nc2nccc(/C=C/c3ccc(Br)s3)n2)cc1,40.2% (active)
20,CCC(=O)Nc1ccc(S(=O)(=O)Nc2c(NC)c3ccccc3oc2=O)cc1,8.74%
21,CC/C(O)=C1\C(=O)CC(C)(C)CC1=NCCc1nc2ccccc2[nH]1,0.38%
22,CC(C)c1ccc(NC(=S)NC2CC3C=CC2C3)cc1 (stereo unspecified),-1.5%
23,CCCCNC(=O)CSc1nc2ccc(NC(=O)CSc3nnc(N)s3)cc2s1,6.23%

row,SMILES,inhibition
1,COc1ccc(CCNC(=O)C2CCCN2C(=O)Nc2ccccc2)cc1OC (stereo unspecified),2.79%
2,CC(Sc1nc2c([nH]c3ccccc32)c(=O)n1C)c1ccccc1 (stereo unspecified),13.4%
3,COc1ccc(S(=O)(=O)Nc2ccc(S(=O)(=O)N3CCCCC3)cc2)cc1OC,-12.3%
4,O=C(Nc1cccc(Br)c1)c1ccc2snnc2c1,-4.42%
5,CC1=NN(C(N)=S)C(=O)C1N=Nc1cc(Cl)ccc1Cl (stereo unspecified),-8.59%
6,NC(=O)Cn1nc([N+](=O)[O-])nc1Oc1ccc(Br)cc1,4.94%
7,CCCn1c2ccccc2c2cnn(CC(=O)NCCCN3CCCCC3CC)c(=O)c21 (stereo unspecified),-11.4%
8,CCN(CC)c1ccc2oc(=O)c(C)nc2c1,110% (active)
9,CCC(=O)Nc1ccc(C(=O)Nc2ccc3c(c2)C(=O)N(CC2CCCO2)C3=O)cc1 (stereo unspecified),57.9% (active)
10,COCCNc1cc(-c2ccccc2)nc2cc(-c3cccc(F)c3)nn12,-2.12%
11,CC(=O)c1ccc(NC(=O)C2CC(=O)Nc3nc4ccccc4n32)cc1 (stereo unspecified),-7.52%
12,O=C1CC(Cc2ccc(Cl)cc2)C(=O)N1c1cc(Cl)ccn1 (stereo unspecified),-3.65%
13,Cc1ccc(C(=O)NNC(=O)c2cccs2)cc1,-0.94%
14,Cc1ccccc1CCN(CC(=O)NC1CCCCC1)C(=O)c1csnn1,3.08%
15,N#Cc1c(NC(=O)CCCl)sc2c1CCCCC2,-14.9%
16,CCN(CC)S(=O)(=O)c1ccc(NC(=O)CN(c2cccc(F)c2)S(C)(=O)=O)cc1,-22.3%
17,COc1ccc(C(=O)Nc2ccccc2C(=O)N/N=C/c2ccc(O)c(OC)c2)cc1,6.06%
18,COc1ccc(CNc2nc3c(c(=O)[nH]c(=O)n3C)n2Cc2ccccc2)cc1,28.1% (active)
19,COc1cc(NS(=O)(=O)c2ccc(N=Cc3c(C)[nH]n(-c4ccccc4)c3=O)cc2)nc(OC)n1,14.1%
20,Cc1ccc(-c2nc(SCC(=O)Nc3ccccc3OC(F)F)c3c(C)c(C(=O)O)sc3n2)cc1,29.7% (active)
21,CCOC(=O)C1=C(C)Nc2nc3ccccc3n2C1c1cccs1 (stereo unspecified),3.55%
22,CCOc1ccc(NC(=O)c2ccc(NC(=O)COC(=O)c3ccc(NC(=O)CC#N)cc3)cc2)cc1,31.4% (active)
23,CC(=O)c1c(C)[nH]c(C(=O)OCC(=O)Nc2sc3c(c2C#N)CCCC3)c1C,42.2% (active)

row,SMILES,inhibition
1,CC(=O)CC[C@@H](C)O[C@@H]1OC(C)[C@H](O)CC1O (stereo partly specified),4.39%
2,COc1cc(OC)c(C(=O)NCc2ccc3c(c2)OCO3)cc1OC,-7.83%
3,COc1ccc2[nH]c3nc(SCC(=O)NC4CC4)nnc3c2c1,-0.29%
4,COc1ccc([N+](=O)[O-])cc1NCC(=O)c1ccc(C)cc1,5.63%
5,CCCCNC(=O)C1(O)c2ccccc2NC(=O)N1c1ccc(Cl)cc1 (stereo unspecified),-19.8%
6,Cc1ccc(CNC(=O)c2cccnc2Cl)cc1,-0.4%
7,CC(=O)C1=C(O)C(=O)N(c2ccc(Br)cc2)C1c1ccc([N+](=O)[O-])cc1 (stereo unspecified),-5.58%
8,CCC1CCCCN1C(=O)CSc1nc2c(c(=O)n1C)SC(C)C2 (stereo unspecified),-3.4%
9,O=C(Nc1ccc2ccccc2c1)Nc1ccc2snnc2c1,103% (active)
10,Cc1cc(Nc2ccc(Br)cc2)nc2ccccc12,-8.6%
11,CC1CCCN(S(=O)(=O)c2ccc(-c3ccc(=O)[nH]n3)o2)C1 (stereo unspecified),-20.5%
12,Cc1cccc(NC(=O)Cn2c(=O)n(Cc3ccccc3)c(=O)c3c(C)c(C)sc32)c1,79.6% (active)
13,CC(=O)c1cc(-c2ccccc2)[nH]c1N1CCCC1,-8.66%
14,NC(=O)c1ccc(NC(=O)COC(=O)c2ccc([N+](=O)[O-])cc2)cc1,7.68%
15,Cc1ccc2c(C)c(C(=O)N(C)Cc3ccncn3)oc2c1C,3.76%
16,CCN(CC)Cc1csc2ccc(Br)cc12,5.3%
17,COC(=O)c1ccc(CSc2nc3ccccc3c(=O)n2-c2cccc(OC)c2)o1,-0.73%
18,CCOC(=O)CSc1nnc(NC(=O)C2CC(=O)N(c3ccc(F)cc3)C2)s1 (stereo unspecified),6.41%
19,O=C(OCC1O[C@@H](OC(=O)c2cc(O)c(O)c(O)c2)[C@@H](OC(=O)c2cc(O)c(O)c(O)c2)[C@@H](OC(=O)c2cc(O)c(O)c(O)c2)[C@@H]1OC(=O)c1cc(O)c(O)c(O)c1)c1cc(O)c(O)c(O)c1 (stereo partly specified),36.5% (active)
20,O=C(NCc1ccccc1)[C@@H]1CSC2c3ccccc3C(=O)N21 (stereo partly specified),-9.14%
21,COc1cccc(CNn2cn[nH]c2=S)c1OCc1ccccc1,7.14%
22,CCOc1cccc(NC(=O)Cn2nc(-c3ccc4c(c3)OCCO4)ccc2=O)c1,35% (active)
23,COc1ccc(C(C[N+](=O)[O-])n2nc(C)cc2C)cc1 (stereo unspecified),11%

row,SMILES,inhibition
1,Cc1cccc(NC(=O)NC2(C)CCS(=O)(=O)C2)c1 (stereo unspecified),-12.1%
2,CN1CCN(CC(=O)C23CC4CC(CC(C4)C2)C3)CC1,-0.65%
3,COc1ccc(C(=O)OCC(=O)c2ccc(Cl)s2)c(OC)c1OC,-6.57%
4,C/C(=N\OCC(=O)O)c1ccc(Cl)cc1,8.77%
5,Cc1ccc(-n2c(C)cc(/C=C(\C#N)C(=O)NCC3CCCO3)c2C)cc1 (stereo unspecified),7.66%
6,CCOc1ccc(S(=O)(=O)N2CCN=C2Cc2ccccc2)cc1C,4.47%
7,O=C(CN1CCCCC1)N1c2ccccc2Sc2ccc(C(F)(F)F)cc21,-8.22%
8,CN(C)c1ccc(N/C=C/C(=O)C(F)(F)F)cc1,173% (active)
9,CCc1ccc(C(=O)NN=C2CCCCCC2)s1,4.85%
10,CCCCNC(=O)CSc1nc2ccc(NC(=O)CSc3nnc(COc4ccccc4C)n3C)cc2s1,-11.7%
11,Nc1nc(SCC(=O)Nc2ccc(Cl)cc2C(F)(F)F)n[nH]1,-6.65%
12,CC(=O)N1CC(C)c2scc(C)[n+]2-c2ccccc21 (stereo unspecified),0.91%
13,Nc1cc(N)nc(SCc2cccc(F)c2)n1,-19.7%
14,O=c1o[nH]c(-c2ccccc2)c1N=Nc1c(F)cccc1Cl,-1.23%
15,Cc1ccc2c(c1)C(O)(CC(=O)c1cccc(-n3cccc3)c1)C(=O)N2 (stereo unspecified),2.62%
16,COc1cc(NC(=O)CN(C)S(=O)(=O)c2ccc3nc(C)sc3c2)cc(OC)c1,1.78%
17,O=C(NC1CCCC1)C(c1ccccn1)N(C(=O)c1csnn1)C1CCCC1 (stereo unspecified),2.45%
18,COc1ccc(C(C(=O)NCc2ccccc2)N(Cc2cccs2)C(=O)c2cnccn2)cc1 (stereo unspecified),4.32%
19,Cc1ccc(NC(=O)CN(C)C(=O)Cn2nnc(-c3ccccc3)n2)cc1,-4.13%
20,CC(C)Nc1nc(N(c2ccccc2)c2ccccc2)nc(-n2ccnc2)n1,1.21%
21,COc1ccc(NC(=O)NCc2ccc3c(c2)OCO3)c(OC)c1,71.6% (active)
22,CC(=O)N1CCCc2cc(S(=O)(=O)N3CCCC(C(=O)N4CCN(c5cccc(Cl)c5)CC4)C3)ccc21 (stereo unspecified),-6.48%
